Laboratory results taken from PubChem BioAssay.
Values joined by “and” are separate entries in the source; they are usually repeats but may differ in a detail not shown here. Equal entries are not always repeated. Active and inactive are the calls of the source.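 The calls were made as follows, unless noted: active = thallium flux through the channel raised or lowered by more than 3 SD from vehicle-only wells, actives on both sides; inactive = the rest.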

Assays:
[1] = Cy5 fluorescence interference with SSB-bound oligo, artefact control for HCV NS3 helicase inhibitor project, biochemical, NIH Clinical Collection, E. coli SSB (AID 743268; call rule not given here)
[2] = test system: Hepatitis C virus NS3 helicase; experiment: HCV NS3 helicase inhibitors, primary screen, biochemical, fluorescence polarization, NIH Clinical Collection (AID 743270; call rule not given here); details: NS3 helicase binding to Cy5-dT15 DNA, stronger effect = higher value, concentration not given here
[3] = target: Single-stranded DNA-binding protein (Escherichia coli (strain K12)) (UniProt P0AGE0); experiment: E. coli SSB displacement from DNA, counter-screen for HCV NS3 helicase inhibitor project, biochemical, fluorescence polarization, NIH Clinical Collection (AID 743271; in the data active = inhibition above about 28%); details: stronger effect = higher value, concentration not given here
[4] = fluorescence interference in NS3h assay format, artefact control for HCV NS3 helicase inhibitor project, biochemical, NIH Clinical Collection (AID 743272; call rule not given here;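 also: HCV NS3 helicase with a Cy5 labelled single stranded DNA probe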); details: fluorescence interference counterscreen, stronger effect = lower value
[5] = modulation of C. elegans fzo-1 (AID 1259413; call rule not given here;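 also: fzo-1 mutant C. elegans worms in liquid wells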); details: C. elegans fzo-1 modulator screen, mean read-out; stronger effect = higher value
[6] = sensitizers of A549 cells to miR-34 induction, primary screen, imaging, A549 dox-inducible miR-34, nuclei and caspase counts (AID 1347080;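 active = compounds whose cell count with miR-34 switched on is under 0.7 times the count with it off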); details: A549 miR-34 inducible, Hoechst nuclei count, 48 h
F380Y = experiment: modulators of BK channel variants, profiling panel, selectivity assay, cell-based, U2OS BacMam, thallium flux, beta subunits (AID 1259406); details: at 30 µM;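 also: initial slope of Thallos dye fluorescence rise after thallium is added; log ratio against the mean of 0.3% DMSO vehicle wells on the same plate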
F380Y/beta1 = experiment: as above; details: at 30 µM
F380Y/beta2Delta = experiment: as above; details: at 30 µM
F380Y/beta4 = experiment: as above; details: at 30 µM
[7] = target: Calcium-activated potassium channel subunit alpha-1 (Homo sapiens) + Leucine-rich repeat-containing protein 26 (Homo sapiens) (UniProt Q12791+Q2I0M4); experiment: as above; details: F380Y/Slo1WT/gamma1, at 30 µM
R275C = experiment: as above; details: at 30 µM
R275C/beta1 = experiment: as above; details: at 30 µM
R275C/beta2Delta = experiment: as above; details: at 30 µM
R275C/beta4 = experiment: as above; details: at 30 µM
R275C/Slo1WT/beta2 = experiment: as above; details: at 30 µM
[8] = liver-stage malaria parasite growth inhibition, primary screen, cell-based, HepG2, luciferase luminescence, HepG2 viability (AID 624349; in the data active = parasite load remaining mostly below about 12%, no sharp cut-off; inactive = mostly above about 10%;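 also: 100% = mean of DMSO negative control wells on the same plate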); details: P. berghei liver stage in HepG2, luciferase luminescence, concentration not given here; parasite load remaining: stronger effect = lower value; viability: measured here: HepG2 viability without parasites
[9] = survival rescue of mitochondrial mutant cells in low glucose, primary screen, MELAS cybrids, Rieske KO mouse fibroblasts, CellTiter-Glo (AID 1508586;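 active = mean z-score across replicates of 1.96 or higher in either the MELAS or the Rieske mutant cell line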;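 also: z relative to plate mean and SD of compound and empty wells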)
[10] = differential killing of epithelial or mesenchymal cells, primary screen, imaging, PC-3E GFP, TEM4-18 mCherry, co-culture (AID 1345086;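 active = compounds killing one labelled cell type while sparing the other, by normalised counts and ratio limits, not self-fluorescent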;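 as to all read-outs here: cells exposed to compound for 72 h before imaging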;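 as to red/green cell ratio (normalised): normalised mesenchymal count divided by normalised epithelial count so high means epithelial killing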); details: imaging cell counts, at 1 µM; for red/green cell ratio (normalised): actives lie on both sides, counts scaled to control wells, 1 = unselective
[11] = stronger effect = lower value, cell number ratio, induced over uninduced
[12] = measured here: relative caspase fold change +Dox/-Dox
[13] = measured here: total cells with miR-34 induction, stronger effect = lower value
[14] = measured here: total cells without miR-34 induction
[15] = MELAS cybrid survival, CellTiter-Glo 48 h, stronger effect = higher value
[16] = Rieske KO mouse fibroblast survival, CellTiter-Glo 72 h
[17] = measured here: epithelial PC-3E GFP cell survival
[18] = measured here: mesenchymal TEM4-18 mCherry cell survival

Chain of Calcium-activated potassium channel subunit alpha-1 (Homo sapiens) + Leucine-rich repeat-containing protein 26 (Homo sapiens) (Q2I0M4 whole entry, looked up, one chain of several): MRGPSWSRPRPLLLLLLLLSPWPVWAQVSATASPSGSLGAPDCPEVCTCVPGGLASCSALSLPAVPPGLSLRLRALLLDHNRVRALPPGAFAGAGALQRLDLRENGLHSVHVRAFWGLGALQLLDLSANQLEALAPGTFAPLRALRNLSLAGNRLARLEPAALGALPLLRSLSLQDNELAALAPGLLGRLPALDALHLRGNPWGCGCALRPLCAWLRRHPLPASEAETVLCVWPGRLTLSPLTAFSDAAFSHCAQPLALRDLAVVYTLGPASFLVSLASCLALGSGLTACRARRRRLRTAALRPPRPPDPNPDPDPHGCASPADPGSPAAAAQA

COC(=O)C[C@](O)(CCCC(C)(C)O)C(=O)O[C@@H]1C(OC)=C[C@]23CCCN2CCc2cc4c(cc2[C@H]13)OCO4
inactive: fluorescence ratio [1] 1 | inhibition [2] -0.22% | inhibition [3] 1.18% | fluorescence ratio [4] 0.99 | mean signal [5] 211 | fold change [6, 11] 1.08 | log fold change Tl+ flux (F380Y) 0.0231 | log fold change Tl+ flux (F380Y/beta1) -4.2e-05 | log fold change Tl+ flux (F380Y/beta2Delta) -0.00992 | log fold change Tl+ flux (F380Y/beta4) 0.013 | log fold change Tl+ flux [7] -0.0674 | log fold change Tl+ flux (R275C) -0.0969 | log fold change Tl+ flux (R275C/beta1) -0.0403 | log fold change Tl+ flux (R275C/beta2Delta) -0.0559 | log fold change Tl+ flux (R275C/beta4) -0.045 | log fold change Tl+ flux (R275C/Slo1WT/beta2) 0.0211
1670: cell count [6, 13]
1.16: fold change [6, 12]
1550: cell count [6, 14]

CC1=NC2SC=C(c3ccccc3Cl)N2C(=O)C1 (configuration not stated)
inactive: log fold change Tl+ flux (F380Y) -0.0123 | log fold change Tl+ flux (F380Y/beta1) 0.0244 | log fold change Tl+ flux (F380Y/beta2Delta) -0.0252 | log fold change Tl+ flux (F380Y/beta4) 0.00331 | log fold change Tl+ flux [7] -0.0675 | log fold change Tl+ flux (R275C) -0.0205 | log fold change Tl+ flux (R275C/beta1) 0.0259 | log fold change Tl+ flux (R275C/beta2Delta) -0.0444 | log fold change Tl+ flux (R275C/beta4) 0.037 | log fold change Tl+ flux (R275C/Slo1WT/beta2) 0.0321

Cc1c(C(=O)NN2CCCCC2)nn(-c2ccc(Cl)cc2Cl)c1-c1ccc(I)cc1
70.4%: viability [8]
-0.0666: z-score [9, 16]
inactive: parasite load remaining [8] 23% | fluorescence ratio [1] 0.91 | inhibition [2] 0.66% | fluorescence ratio [4] 0.92 | mean signal [5] 229 | z-score [9, 15] -0.338 | log fold change Tl+ flux (F380Y) 0.00861 | log fold change Tl+ flux (F380Y/beta1) -0.0372 | log fold change Tl+ flux (F380Y/beta2Delta) -0.0265 | log fold change Tl+ flux (F380Y/beta4) -0.0348 | log fold change Tl+ flux [7] -0.0487 | log fold change Tl+ flux (R275C) 0.0781 | log fold change Tl+ flux (R275C/beta1) 0.0181 | log fold change Tl+ flux (R275C/beta2Delta) -0.00675 | log fold change Tl+ flux (R275C/beta4) 0.0297 | log fold change Tl+ flux (R275C/Slo1WT/beta2) 0.0305

Cc1nn(C)c(NCc2cccs2)c1[N+](=O)[O-]
inactive: log fold change Tl+ flux (F380Y) 0.0023 | log fold change Tl+ flux (F380Y/beta1) 0.00245 | log fold change Tl+ flux (F380Y/beta2Delta) 0.0628 | log fold change Tl+ flux (F380Y/beta4) 0.018 | log fold change Tl+ flux [7] 0.0148 | log fold change Tl+ flux (R275C) -0.00626 | log fold change Tl+ flux (R275C/beta1) -0.0048 | log fold change Tl+ flux (R275C/beta2Delta) 0.028 | log fold change Tl+ flux (R275C/beta4) -0.0356 | log fold change Tl+ flux (R275C/Slo1WT/beta2) -0.0229

CN(C)CCCC1(c2ccc(F)cc2)OCc2cc(C#N)ccc21 (configuration not stated)
inactive: fluorescence ratio [1] 1.03 and 1.01 | inhibition [2] -5.94% and -0.45% | inhibition [3] -1.64% and 0.29% | fluorescence ratio [4] 0.99 and 1.03 | mean signal [5] 220 | red/green cell ratio (normalised) [10] 1.17 | z-score [9, 15] -0.338 and 0.623 and -0.34 | log fold change Tl+ flux (F380Y) 0.0263 and 0.0749 | log fold change Tl+ flux (F380Y/beta1) 0.0236 and -0.0159 | log fold change Tl+ flux (F380Y/beta2Delta) 0.0311 and 0.0638 | log fold change Tl+ flux (F380Y/beta4) 0.0583 and -0.00121 | log fold change Tl+ flux [7] 0.0169 and -0.0497 | log fold change Tl+ flux (R275C) -0.0255 and -0.00148 | log fold change Tl+ flux (R275C/beta1) 0.0362 and 0.0712 | log fold change Tl+ flux (R275C/beta2Delta) 0.0568 and 0.0646 | log fold change Tl+ flux (R275C/beta4) 0.0241 and 0.0131 | log fold change Tl+ flux (R275C/Slo1WT/beta2) 0.0494 and 0.00231
1.31: normalised cell number [10, 18]
1.12: normalised cell number [10, 17]
-0.153 and 0.348 and -0.881: z-score [9, 16]

COc1ccc2[nH]c(S(=O)Cc3ncc(C)c(OC)c3C)nc2c1 (configuration not stated)
78.3%: viability [8]
0.92: normalised cell number [10, 18]
1.11: normalised cell number [10, 17]
1.73 and 0.384: fold change [6, 12]
0.0948: z-score [9, 16]
inactive: parasite load remaining [8] 75.4% | fluorescence ratio [1] 1.05 | inhibition [2] -1.19% | inhibition [3] -0.1% | fluorescence ratio [4] 1.01 | mean signal [5] 220 | red/green cell ratio (normalised) [10] 0.83 | fold change [6, 11] 1.06 and 1.02 | z-score [9, 15] -0.201 | log fold change Tl+ flux (F380Y) 0.0414 | log fold change Tl+ flux (F380Y/beta1) 0.0445 | log fold change Tl+ flux (F380Y/beta2Delta) -0.007 | log fold change Tl+ flux (F380Y/beta4) 0.0255 | log fold change Tl+ flux [7] 0.0493 | log fold change Tl+ flux (R275C) -0.061 | log fold change Tl+ flux (R275C/beta1) 0.0126 | log fold change Tl+ flux (R275C/beta2Delta) 0.00561 | log fold change Tl+ flux (R275C/beta4) 0.0354 | log fold change Tl+ flux (R275C/Slo1WT/beta2) 0.0116
9290 and 8180: cell count [6, 13]
8760 and 8050: cell count [6, 14]

C[C@H]1O[C@H](O[C@H]2[C@H](O)[C@@H](O)[C@@H](O[C@H]3[C@H](O)[C@@H](O)C(O)O[C@@H]3CO)O[C@@H]2CO)[C@H](O)[C@@H](O)[C@@H]1N[C@H]1C=C(CO)[C@@H](O)[C@H](O)[C@H]1O (some centres not stated)
4.27: fold change [6, 12]
10500: cell count [6, 13]
104% and 111%: viability [8]
1: normalised cell number [10, 18]
inactive: parasite load remaining [8] 61.3% and 108% | fluorescence ratio [1] 1.08 | inhibition [2] 4.36% | inhibition [3] 0.67% | fluorescence ratio [4] 1.03 | mean signal [5] 228 | red/green cell ratio (normalised) [10] 0.91 | fold change [6, 11] 0.866 | log fold change Tl+ flux (F380Y) -0.0255 | log fold change Tl+ flux (F380Y/beta1) 0.0224 | log fold change Tl+ flux (F380Y/beta2Delta) 0.0097 | log fold change Tl+ flux (F380Y/beta4) 0.039 | log fold change Tl+ flux [7] 0.00221 | log fold change Tl+ flux (R275C) -0.0575 | log fold change Tl+ flux (R275C/beta1) -0.00956 | log fold change Tl+ flux (R275C/beta2Delta) -0.0417 | log fold change Tl+ flux (R275C/beta4) -0.0364 | log fold change Tl+ flux (R275C/Slo1WT/beta2) -0.0206
1.1: normalised cell number [10, 17]
12200: cell count [6, 14]
